{
  "source": "PubChem BioAssay AID651813",
  "about": "(National Center for Advancing Translational Sciences (NCATS), 2012)",
  "note": "The campaign covered roughly 2,100 compounds. About 1,100 (52%) were called active. Not shown: some 27% with an inconclusive outcome. So high a share suggests a set chosen from earlier hits. The list shows a part of the results. Unmarked numbers belong to inactive results. Calls follow the shape of the dose curve; as a rule, active = well fitted inhibition curve with a large enough effect; inconclusive = small, poorly fitted or top-dose-only effect; inactive = no such curve, though single readings can be large or run the other way. Potency is read from the fitted curve at half-maximal effect.",
  "data": [
    {"molecular_target": "DNA dC->dU-editing enzyme APOBEC-3G (Homo sapiens) (UniProt Q9HC16)", "sequence (Q9HC16 whole entry, looked up)": "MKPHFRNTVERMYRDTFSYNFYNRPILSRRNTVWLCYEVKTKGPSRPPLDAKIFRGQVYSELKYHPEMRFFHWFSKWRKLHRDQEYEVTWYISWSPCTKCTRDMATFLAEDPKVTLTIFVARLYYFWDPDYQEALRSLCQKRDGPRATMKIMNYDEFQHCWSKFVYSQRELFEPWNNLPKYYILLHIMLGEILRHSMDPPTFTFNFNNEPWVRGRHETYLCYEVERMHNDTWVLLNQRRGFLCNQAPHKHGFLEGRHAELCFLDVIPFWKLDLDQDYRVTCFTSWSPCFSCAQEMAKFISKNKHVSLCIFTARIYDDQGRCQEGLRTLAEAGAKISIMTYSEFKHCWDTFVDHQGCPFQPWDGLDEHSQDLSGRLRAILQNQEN", "assay": "qHTS for inhibitors of Vif-A3G interactions: Cherry picks counterscreen;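 also: hits raise yellow fluorescence by blocking Vif-driven A3G-eYFP degradation; nearly all actives have a fitted effect of over 70% in size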;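 as to max response: max response given as percent of control signal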", "conditions": "HeLa A3G-eYFP + Vif (tagged APOBEC3G with the HIV-1 protein that degrades it), eYFP fluorescence, 24 h", "source_text": "The recent discovery and characterization of host restriction factors, which provide a potent defense to invading retroviruses, has provided new targets for antiviral drug development. APOBEC3G (A3G) and APOBEC3F (A3F) are potent cytidine deaminases that block HIV-1 replication; HIV-1 expresses the Vif protein, which counteracts A3G and A3F by binding to them and inducing their proteasomal degradation. The Vif-A3G and Vif-A3F interactions provide two potential targets for development of small molecules which can interfere with the ability of Vif to degrade A3G or A3F. […] To identify inhibitors that can interfere with Vif mediated degradation of A3G and A3F, we have developed Hela cell lines that stably express A3G or A3F tagged with eYFP at the C-terminal end (A3G-eYFP or A3F-eYFP, respectively) and Vif. In the absence of an inhibitor, Vif induces degradation of A3G-eYFP and A3F-eYFP, and the cells are not fluorescent. In the presence of an inhibitor, it is expected that Vif will be unable to degrade A3G-eYFP and/or A3F-eYFP, resulting in an increase in yellow fluorescence. In this counterscreen assay, Vif A3G was screened against the cherry picks ordered from the MLSMR. NIH Chemical Genomics Center [NCGC] NIH Molecular Libraries Probe Centers Network [MLPCN] MLPCN Grant: MH093245 Assay Submitter (PI): Vinay Pathak, National Cancer Institute\nA3G-Vif cells were harvested from T225 flask and resuspended in phenol free OPTI-MEM medium with 5% FBS. Then 5 uL of 140,000 cells/mL resuspended cells was dispensed into each well of low base Aurora COC 1,536-well plates (black walled, clear bottom) using a Multidrop Combi dispenser. After overnight culture at 37 deg C with 5% CO2, a total of 23 nL of compounds at 5 selected concentrations from the NPC or positive control (2 mM stock of MG132) in DMSO was transferred to each well of the assay plate using a pintool (Kalypsys, San Diego, CA), and the plates were further incubated at 37 deg C with 5% CO2 for 24 hours. After that, the plates were measured on Acumen Explorer (TTP Lab Tech). The fluorescence was detected by 488 nm/Ex and […].", "units": {"max response": "%"}, "values": [
      {"smiles": "CN(C)c1ccc(/C=C/c2ccnc3ccc(-c4ccccc4)cc23)cc1", "Potency": "5.8 µM (active)"},
      {"smiles": "Cc1ccc(N=C2NC(=O)CC(C(=O)Nc3ccc4c(c3)OCO4)S2)cc1", "note": "(configuration not stated)", "max response": -13.3},
      {"smiles": "O=C(N/N=C/c1ccco1)c1cc(-c2ccncc2)nc2ccccc12", "Potency": "11.2 µM (active)"},
      {"smiles": "Cc1cccc2cc3c(N)c(C(=O)N4CCCc5ccccc54)sc3nc12", "Potency": "9.2 µM (active)"},
      {"smiles": "Cc1ccc(C(=O)Nc2sc(Cc3ccc4c(c3)OCO4)c(C)c2C(N)=O)cc1", "Potency": "18.4 µM (active)"},
      {"smiles": "Cc1ccc(NC(=O)CSc2ccccc2NC(=O)c2cccc(Cl)c2)cc1Cl", "max response": 5.07},
      {"smiles": "COc1ccc(-c2nnc(SCC(=O)NCc3ccccc3)nc2-c2ccc(OC)c(OC)c2)cc1OC", "Potency": "2.59 µM (active)"},
      {"smiles": "CCN(CC)c1ccc(/C=C/c2ccncc2)cc1", "Potency": "4.61 µM (active)"},
      {"smiles": "CCC(C)Sc1cccc(-c2nc3cc(C)ccn3c2NC2CCCCC2)c1", "note": "(configuration not stated)", "max response": 18.8},
      {"smiles": "Clc1ccc2c(c1)C(C1=NCCN1)c1ccccc1CS2", "note": "(configuration not stated)", "Potency": "3.14 µM (active)"},
      {"smiles": "ClCC1NCC(c2ccccc2Cl)c2c1[nH]c1ccccc21", "note": "(configuration not stated)", "max response": -28},
      {"smiles": "CCCC(=O)Nc1nc2ccc(NC(=O)c3ccccc3F)cc2s1", "Potency": "15.8 µM (active)"},
      {"smiles": "COc1cccc(/C=N/n2c(C3CCCCC3)n[nH]c2=S)c1O", "max response": 12.3},
      {"smiles": "CN(C)C(=O)c1cccc(-c2cnc3c(NC=O)cc(-c4ccccc4F)cn23)c1", "max response": -0.0482},
      {"smiles": "COc1ccccc1NS(=O)(=O)c1cc([N+](=O)[O-])ccc1N/N=C/c1c(C)[nH]c2ccccc12", "Potency": "2.8 µM (active)"},
      {"smiles": "C/C(CCc1ccc2c(c1)OCO2)=N\\NC(=S)NC(C)C", "max response": 4.06},
      {"smiles": "CCCCN(CCC(=O)O)c1ccc(/C=C/c2ccnc3ccccc23)cc1", "Potency": "18.4 µM (active)"},
      {"smiles": "CCOC(=O)c1cnc(-n2nc(C)cc2C)nc1NNc1cc(C)nc(-c2ccccc2)n1", "max response": 14.5},
      {"smiles": "CC1CC(=O)C2=C(C1)OC(N)=C(C#N)C2c1coc2ccccc2c1=O", "note": "(configuration not stated)", "max response": -19.2},
      {"smiles": "Cc1nc(C)c(C(=O)OCC(=O)Nc2ccccc2SCC#N)s1", "Potency": "15.8 µM (active)"},
      {"smiles": "CC(=O)Oc1c(-c2ccc(Br)o2)oc2ccccc2c1=O", "max response": -10.4},
      {"smiles": "Cc1ccc2oc(/N=C(\\N)NC(=O)C(C)(C)C)nc2c1", "max response": -19},
      {"smiles": "Cc1ccc(/C=N/NC(=O)CCCOc2ccc(Cl)cc2Cl)cc1", "Potency": "7.9 µM (active)"},
      {"smiles": "Cc1noc(C)c1COc1cccc(C(=O)OC(C)C(=O)Nc2ccc3c(c2)OCO3)c1", "note": "(configuration not stated)", "Potency": "3.53 µM (active)"},
      {"smiles": "Cc1ccc(S(=O)(=O)CCSc2nc(C)cc(C(F)(F)F)c2C#N)cc1", "Potency": "17.7 µM (active)"},
      {"smiles": "C/C(=N/Nc1ccc([N+](=O)[O-])cc1)c1c[nH]c2ccccc12", "Potency": "18.4 µM (active)"},
      {"smiles": "COc1ccc(CCNC(=O)CC2(CC3=NS(=O)(=O)c4ccccc4N3)CCCC2)cc1OC", "max response": -1.6},
      {"smiles": "COc1ccc(-c2c(C#N)c(N)nc(Sc3ccc(Cl)cc3)c2C#N)cc1", "max response": -11.5},
      {"smiles": "COc1cc(/C=N/Nc2cc(C)nc(NS(=O)(=O)c3ccccc3)n2)ccc1O", "max response": -5.07},
      {"smiles": "Cn1ccnc1Sc1nc2ccccc2nc1NS(=O)(=O)c1ccccc1", "max response": -7.62},
      {"smiles": "CC(/C=N/NC(=O)c1cc(-c2ccccc2)nc2ccccc12)=C\\c1ccco1", "Potency": "2.23 µM (active)"},
      {"smiles": "COc1ccc(-c2cnnc(N/N=C/c3ccc(O)c(OC)c3)n2)cc1", "Potency": "8.86 µM (active)"},
      {"smiles": "COc1cc2ccccc2cc1C(=O)N/N=C/c1cccs1", "Potency": "1.77 µM (active)"},
      {"smiles": "O=C(O)c1ccccc1/C=N/Nc1ccc(S(=O)(=O)N2CCOCC2)cc1[N+](=O)[O-]", "max response": -0.239},
      {"smiles": "CCCCCCN1C[C@H](O)[C@@H](n2cc(COC(=O)c3ccccc3)nn2)C[C@@H]1c1ccc(C)cc1", "max response": 4.43},
      {"smiles": "Cc1ccc(NC(=O)C2CCN(S(=O)(=O)c3ccc(Cl)c(C(F)(F)F)c3)CC2)nc1", "max response": 8.66},
      {"smiles": "COc1ccc(C(=O)c2ccc(OC)c(OC)c2OC)cc1", "Potency": "2.23 µM (active)"},
      {"smiles": "CCN(CC(=O)NCc1ccc(F)cc1)C(=O)/C=C/c1ccc(OC)c(S(=O)(=O)NC(C)C)c1", "Potency": "3.53 µM (active)"},
      {"smiles": "CC(=O)/C(N=Nc1cc(C)ccc1O)=C(\\C)O", "Potency": "20.6 µM (active)"},
      {"smiles": "CCN1CCN(c2c(/C=C3\\SC(=S)N(Cc4ccco4)C3=O)c(C)c(C#N)c(=O)n2C)CC1", "Potency": "20.6 µM (active)"},
      {"smiles": "COc1ccc2c(C)cc(SCC#N)nc2c1", "Potency": "18.4 µM (active)"},
      {"smiles": "CCC(=C/c1sc2ccc3ccccc3c2[n+]1C)/C=C1\\Sc2ccc3ccccc3c2N1C", "max response": -21.8},
      {"smiles": "Nc1c(C(=O)C2CC2)sc2nc(-c3cccs3)cc(C(F)(F)F)c12", "Potency": "0.461 µM (active)"},
      {"smiles": "O=C(OCCC12CC3CC(CC(C3)C1)C2)c1ccc(NCc2cc(O)ccc2O)cc1", "max response": 25.7},
      {"smiles": "CCN(CC)c1ccc(/C=C/C(=O)c2ccc(Br)cc2)cc1", "max response": 26.9},
      {"smiles": "Cc1ccc(C(=O)CSc2nc(-c3ccccc3)ccc2C#N)cc1", "Potency": "10.3 µM (active)"},
      {"smiles": "CCOC(=O)C(C)Oc1cccc2c(=O)n(CC(=O)NCc3ccco3)ccc12", "note": "(configuration not stated)", "Potency": "1.4 µM (active)"}
    ]}
  ]
}
